Reference: PubChem BioAssay AID435022 (Sanford-Burnham Center for Chemical Genomics, 2010)
In all, about 330,000 compounds went through this assay and about 1,100 (0.33%) were called active. Only a selection was taken, and actives are over-represented in it overall. Unmarked numbers belong to inactive results. No stated cut-off is given here; in the data, active means inhibition above about 35%; inactive means the rest.

Experiment: inhibitors of PMA/ionomycin-induced NF-kB reporter, 697 cells, primary screen, B-cell NF-kB inhibitor project, cell-based, luminescence, uHTS (AID 435022)
Conditions: 697 B-cell NF-kB luciferase reporter, 16 h, at 4 µM, stronger effect = higher value

Q: For `CCCCCCCCCCCCn1ccc(=N)cc1`, which inhibition is on record?
A: 90.6% (active)

Q: Which inhibition does the source give for `COc1cc(-n2c(=S)[nH]c3ccc(C)cc3c2=O)c(Cl)cc1Cl` here?
A: -21.6%

Q: Which inhibition does the source give for `COC(=O)COc1cc(C)cc2oc(=O)c3c(c12)CCCC3` here?
A: 13.3%

Q: With `CN1C2C=C(N(C(=O)c3ccc(Cl)cc3)c3ccccc3)CC1CC2` (stereo not given) as the compound, how does the inhibition read?
A: -2.33%

Q: Which inhibition does the source give for `CCOc1ccc(C2SCC(=O)Nc3c2c(C)nn3C2CCOC(C)(C)C2)cc1` (stereo not given) here?
A: 24.3%
